HTT cytoprotect – qHTS Multiplex Assay to Identify Dual Action Probes in a Cell Model of Huntington: Cytoprotection (ATP). 230,000 tested, 0.14% active. PC12 HTT-Q103 induced, cytoprotection, ATP luminescence, 40 h. Potency, µM (titrated, usually from 56.4 µM), inactives show cytoprotection (ATP increase), most hits filed as activators. AID 1471, 2008; further: % of control where 0% means no effect; nearly all actives have a fitted effect of over 45% in size
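Readout: ATPlite luminescence (ATP level). Model: stable PC12, inducible Htt exon1 Q103-GFP. Inducer: tebufenozide, 100 nM final. Compounds: dose series. No G418 in medium.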
HttQ103 aggreg – qHTS Multiplex Assay to Identify Dual Action Probes in a Cell Model of Huntington: Aggregate Formation (GFP). PC12 HttQ103-GFP aggregates, Acumen cytometry, 40 h. Potency, µM (doses to about 46.1 µM), inactives show at the top dose activity change, negative = inhibition, usual class: inhibitors. 220,000 tested, 1.1% active. AID 1688, 2009; further: on the % scale 0 is the no-effect control and ±100 the full control effect; nearly all actives have a fitted effect of over 60% in size
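Quantitative HTS on tebufenozide-induced (100 nM) PC12 cells stably expressing polyQ103 Huntingtin exon 1–GFP. Reduction of bright GFP aggregates, detected by laser scanning cytometry after lysis, identified actives across the titration.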
Tau fibril FP – qHTS for Inhibitors of Tau Fibril Formation, Fluorescence Polarization; Potency, µM (titrated, usually from 57.7 µM), without a hit: at the highest dose activity, negative = inhibition, actives largely listed as inhibitors; 280,000 tested, 0.39% active; K18 P301L tau heparin fibrillization, Alexa594 FP, 6 h; Microtubule-associated protein tau (Homo sapiens), P10636; further: on the % scale 0 is the no-effect control and ±100 the full control effect; nearly all actives have a fitted effect of over 55% in size
Target sequence (P10636 561-689 P618L limits assumed): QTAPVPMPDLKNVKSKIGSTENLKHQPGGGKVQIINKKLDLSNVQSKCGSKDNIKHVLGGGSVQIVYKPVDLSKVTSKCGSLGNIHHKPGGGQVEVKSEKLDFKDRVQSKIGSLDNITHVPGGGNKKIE
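Recombinant K18 P301L […], labeled with Alexa 594 at 0.24 uM over 15 uM unlabeled; heparin inducer 20 uM final; 37 C, 6 hr; FP endpoint.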
Tau fluor counter – Counterscreen qHTS for Inhibitors of Tau Fibril Formation, Fluorescence Polarization. tau K18 P301L Alexa594 fluorescence, heparin fibrillization. Potency, µM (highest dose often 57.7 µM), for inactives: at the highest dose activity change, negative = decrease. 280,000 tested, 0.93% active. AID 1463, 2008; further: on the % scale 0 is the no-effect control and ±100 the full control effect; nearly all actives have a fitted effect of over 55% in size
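Human K18 P301L tau (15 uM unlabeled plus 0.24 uM Alexa 594-labeled, final) in 100 mM sodium acetate pH 7 was mixed with compound and 20 uM heparin and incubated 6 hr at 37 C.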
Tau ThT inhib – qHTS for Inhibitors of Tau Fibril Formation, Thioflavin T Binding; Microtubule-associated protein tau (Homo sapiens), P10636; recombinant tau K18 P301L (four-repeat tau fragment), heparin-induced fibrillization, ThT fluorescence; Potency, µM (highest dose often 57.4 µM), without a hit: at the highest dose activity, negative = inhibition, hits mostly inhibitors; 270,000 tested, 2.1% active; AID 1460, 2008; further: on the % scale 0 is the no-effect control and ±100 the full control effect; nearly all actives have a fitted effect of over 55% in size
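Recombinant human tau K18 fragment […] carrying P301L, 15 uM unlabeled plus 0.24 uM Alexa 594-labeled, was fibrillized with 20 uM heparin in 100 mM sodium acetate pH 7 for 6 hr at 37 C; 30 uM ThT fluorescence read after 1 hr.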
Starred values were filed as active, the others as inactive; [ ] = dose if it differs, or a comment. This is a sample that favours compounds with a hit; in the whole collection about 3.7% have one here. The call rests on the fitted dose curve; in most records, active means well fitted curve in the direction sought with a large enough effect; inconclusive means small, poorly fitted or top-dose-only effect, or another doubt; inactive means no such curve, though single readings can be large; an effect the other way counts as inactive or inconclusive. Potency means the concentration at half of the fitted maximal effect.

How did Fc1ccc(NCc2nnc(SCc3nnc(-c4ccccc4)o3)n2Cc2ccccc2)cc1 do in these assays?
HTT cytoprotect: 19%[10 µM]; HttQ103 aggreg: 13µM*; Tau fibril FP: 4%; Tau fluor counter: -12%; Tau ThT inhib: -11%

How did O=C(Nc1ccccc1)c1cc2c(-c3ccccc3)nn(-c3ccccc3)c2s1 do in these assays?
Tau fibril FP: 20µM*; Tau fluor counter: inconclusive; Tau ThT inhib: -1%

Results for COc1ccc(/C=C/C=C2\NC(=S)NC2=O)cc1 ?
HTT cytoprotect: -31%; HttQ103 aggreg: -26%; Tau fibril FP: 11%; Tau fluor counter: -11%; Tau ThT inhib: 2µM*

How did Cc1nc2ncnn2c(N2CCCC(C(=O)Nc3ccc4c(c3)CCC4)C2)c1C (stereo unspecified) do in these assays?
HTT cytoprotect: -2%[10 µM]; HttQ103 aggreg: 10µM*; Tau fibril FP: 6%; Tau fluor counter: -1%; Tau ThT inhib: -15%

Results for Cc1ccc2nc(NC(=O)c3cc(=O)c4cc(C)c(C)cc4o3)sc2c1 ?
Tau fibril FP: -8%; Tau fluor counter: -10%; Tau ThT inhib: inconclusive

What do the screens show for `O=C(Nc1ccc(F)cc1F)c1ccc(-n2cnc3cccnc32)cc1`?
Tau fibril FP: -6%; Tau fluor counter: -6%; Tau ThT inhib: -10%

What do the screens show for `CN1/C(=C\C(=O)COc2ccc3c(c2)OCO3)C(C)(C)c2ccccc21`?
HTT cytoprotect: -19%; HttQ103 aggreg: 22µM*; Tau fibril FP: 5%; Tau fluor counter: -15%; Tau ThT inhib: inconclusive

What do the screens show for `C/C(=C/c1oc2ccc(O)cc2c1[N+](=O)[O-])N(C)C`?
HTT cytoprotect: -23%[10 µM]; HttQ103 aggreg: -1%; Tau fibril FP: -12%; Tau fluor counter: inconclusive; Tau ThT inhib: 4µM*

Results for C/C=C1\CC2C=CC1C2 (stereo unspecified) ?
HTT cytoprotect: -23%

What do the screens show for `CC(=C/c1ccco1)/C=N/N1CCN(c2ccccc2)CC1`?
HTT cytoprotect: -23%; HttQ103 aggreg: 21%; Tau fibril FP: 1%; Tau fluor counter: -29%; Tau ThT inhib: 14µM*

Results for O=C(NCC1CCCO1)c1sc(=S)n2c1[nH]c(=O)c1ccc(C(=O)N3CCCCC3)cc12 (stereo unspecified) ?
HTT cytoprotect: -40%; HttQ103 aggreg: 0%; Tau fibril FP: 13%; Tau fluor counter: inconclusive; Tau ThT inhib: inconclusive

What do the screens show for `CC(=O)N1CCN(c2csc3ccc(Cl)cc3c2=O)CC1`?
Tau fibril FP: 8%; Tau fluor counter: -10%; Tau ThT inhib: inconclusive

How did COc1ccc(OCCn2cc(/C=N/NC(=O)c3ccncc3)c3ccccc32)cc1 do in these assays?
HTT cytoprotect: 16%[10 µM]; HttQ103 aggreg: -13%; Tau fibril FP: 15%; Tau fluor counter: 13µM*[quencher]; Tau ThT inhib: inconclusive

How did C[C@H]1Cc2c(COc3ccccc3)nc3c(c2CO1)CN(C(=O)c1ccco1)CC3 do in these assays?
HTT cytoprotect: -18%[10 µM]; Tau fibril FP: -1%[11.6 µM]; Tau fluor counter: -18%[11.6 µM]; Tau ThT inhib: -6%[11.5 µM]

What do the screens show for `CC(=O)Nc1ccccc1C=C1c2ccccc2-c2ccccc21`?
HTT cytoprotect: 16%[10 µM]

How did Cc1c(C(=O)Nc2ccc(Oc3ccccc3)cc2)sc2nc3n(c(=O)c12)CCC3 do in these assays?
HTT cytoprotect: -44%; HttQ103 aggreg: 4.5µM*; Tau fibril FP: -3%; Tau fluor counter: -28%; Tau ThT inhib: -15%

How did C=CC[n+]1ccc(/C=C2\C=Cc3cc(C)ccc3N2CC)c2ccccc21 do in these assays?
HTT cytoprotect: -189%; HttQ103 aggreg: 2.2µM*; Tau fibril FP: 32µM*; Tau fluor counter: -18%; Tau ThT inhib: 3.2µM*

How did COc1ccc(O)c(/C=N/Nc2nc3ccccc3[nH]2)c1 do in these assays?
HTT cytoprotect: -57%; HttQ103 aggreg: -4%[9.22 µM]; Tau fibril FP: 7%; Tau fluor counter: inconclusive; Tau ThT inhib: 14µM*

How did CO/N=C(/C(=O)N[C@@H]1C(=O)N2C(C(=O)O)=CCS[C@H]12)c1csc(N)n1 do in these assays?
HTT cytoprotect: -9%; HttQ103 aggreg: -5%

Results for Cc1[nH]n(-c2ncc(-c3ccccc3)s2)c(=O)c1C(c1ccc(Cl)cc1)C(C#N)C#N (stereo unspecified) ?
HTT cytoprotect: 25%[10 µM]; HttQ103 aggreg: inconclusive; Tau fibril FP: inconclusive; Tau fluor counter: inconclusive; Tau ThT inhib: 14µM*

What do the screens show for `Cc1cc(C)c2c(N)c(S(=O)c3ccc(C(C)(C)C)cc3)sc2n1` (stereo unspecified)?
HTT cytoprotect: 23%; HttQ103 aggreg: -21%; Tau fibril FP: inconclusive; Tau fluor counter: inconclusive; Tau ThT inhib: 25µM*

How did O=C(Nc1cccc(F)c1)C1CCN(c2nc3ccccc3[nH]2)CC1 do in these assays?
Tau fibril FP: 3%; Tau fluor counter: -16%; Tau ThT inhib: -15%

What do the screens show for `O=C1C(Cl)=C(N2CCN(c3ccccc3[N+](=O)[O-])CC2)C(=O)c2ccccc21`?
HTT cytoprotect: -11%[10 µM]; HttQ103 aggreg: inconclusive; Tau fibril FP: 10µM*; Tau fluor counter: 8.9µM*[quencher]; Tau ThT inhib: 3.5µM*

Results for CCn1cc(C(=O)O)c(=O)c2cc(F)c(N3CCN(S(=O)(=O)c4ccc(NC(=O)OC)cc4)CC3)cc21 ?
HTT cytoprotect: -11%[10 µM]; HttQ103 aggreg: 32µM*; Tau fibril FP: inconclusive; Tau fluor counter: -18%; Tau ThT inhib: -10%

How did Cc1cc(N2CCC(C)CC2)nc2ccc(NC(=O)CCC(=O)N3CCN(c4ccccc4F)CC3)cc12 do in these assays?
Tau fibril FP: 13%; Tau fluor counter: inconclusive; Tau ThT inhib: inconclusive

Results for COc1cc(-c2nc3cccc(C)n3c2Nc2ccc3c(c2)OCCO3)ccc1O ?
Tau fibril FP: 4%; Tau fluor counter: 18µM*[quencher]; Tau ThT inhib: inconclusive

What do the screens show for `C/C(=N\NC(=O)c1ccncc1)c1cc2ccccc2oc1=O`?
HTT cytoprotect: -8%[10 µM]; HttQ103 aggreg: inconclusive; Tau fibril FP: 0%; Tau fluor counter: -10%; Tau ThT inhib: inconclusive

Results for CC1CCCC2(C1)NC(=S)c1c(sc3c1CCCC3)N2 (stereo unspecified) ?
HTT cytoprotect: inconclusive; HttQ103 aggreg: 4%[9.22 µM]; Tau fibril FP: inconclusive; Tau fluor counter: inconclusive; Tau ThT inhib: 18µM*

How did COc1ccc(/C(C)=N/Nc2nc3ccccc3nc2C)cc1 do in these assays?
HTT cytoprotect: -8%[10 µM]; HttQ103 aggreg: -1%[9.22 µM]; Tau fibril FP: 6%; Tau fluor counter: inconclusive; Tau ThT inhib: 11µM*
